{"source": "PubChem BioAssay (NCI)", "note": "Several values for one entry are separate records, joined by “and”; a condition that tells them apart may be missing. Equal values may be shown once. About 83,000 compounds went through this panel and 20% of them were active in at least one assay; those are over-represented in the sample as a whole.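 How to read the values: 0–100, growth inhibition (40 = 60% inhibited); 0, no net growth; -100 to 0, cell death (-40 = 40% of starting cells died; -100 = all dead).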 Activity calls are given as the source filed them. Rule for the calls: active = growth percent below 10; inactive = the rest."}
{"test_system": "MDA-MB-468 breast", "test": "NCI-60 one-dose screen, 48 h (100 = growth as untreated, 0 = no growth, -100 = all killed)", "conditions": "10 µM unless noted"}
{"molecule": "C=CCn1c(SCC(=O)Nc2ccc(/C(C)=N\\O)cc2)nnc1-c1cc(-c2ccc(Cl)cc2)nc2ccccc12", "growth": "42.7% (inactive)"}
{"molecule": "CN(C)c1ccc(/C=C\\c2cccc[n+]2C)cc1", "growth": "4.18% (active)"}
{"molecule": "Cc1nc(Nc2ccc(N)cc2)c2ccccc2n1", "growth": "86.9% (inactive)"}
{"molecule": "c1ccc(Nc2nc(Nc3ccccc3)nc(Nc3ccccc3)n2)cc1", "growth": "93.8% (inactive)"}
{"molecule": "Cc1ccc(NC(=O)c2cc3ccccc3cc2O)c(C)c1", "growth": "87.6% (inactive)"}
{"molecule": "C=CCSc1n[nH]c(-c2cccs2)n1", "growth": "95.6% (inactive)"}
{"molecule": "Nc1ccccc1NC(=O)c1ccc(CSc2nc(N3CCOCC3)c3cccn3n2)cc1", "growth": "-11.1% (active)"}
{"molecule": "Cc1cccc2c(=O)c3c(sc12)c(NCCCN)nc1ccccc13", "growth": "-38.5% (active)"}
{"molecule": "CC1=C([Se]CC(OC(=O)CC[Se]c2ccccc2)C(=O)NCCCCCC(=O)OCc2ccccc2)C(=O)c2ccccc2C1=O", "note": "(stereo not given)", "growth": "-7.59% (active)"}
{"molecule": "C=C(C)[C@@H]1CC[C@]2(C(=O)OC)CC[C@]3(C)[C@H](CC[C@@H]4[C@@](C)(CC/C(N)=N/O)[C@H](C(=C)C)CC[C@]43C)[C@@H]12", "growth": "99.5% (inactive)"}
{"molecule": "C=C1C(=O)O[C@H]2[C@H]1CC/C(COC(=O)NCc1c[nH]c3ccc(Cl)cc13)=C\\CC[C@@]1(C)O[C@@H]21", "growth": "-70.9% (active)"}
{"molecule": "NC(N)=N/N=C/c1ccc([N+](=O)[O-])cc1", "growth": "85.5% (inactive)"}
{"molecule": "CCSc1nc(Cl)c(C#N)c(-c2ccc(F)cc2)n1", "growth": "84.2% (inactive)"}
{"molecule": "COC(=O)[C@H]1CCCN1C(=O)[C@H]1CCCN1C(=O)[C@@H](Cc1c[nH]c2ccccc12)NC(=S)Nc1cc(C(F)(F)F)cc(C(F)(F)F)c1", "growth": "21% (inactive)"}
{"molecule": "Cc1cccc2c3c(sc12)C(c1ccc(Cl)cc1)c1c(nc(CC(=O)Nc2ccccc2)[nH]c1=O)O3", "note": "(stereo not given)", "growth": "9.75% (active)"}
{"molecule": "Cc1cccc(Cl)c1NC(=O)c1cnc(Nc2cc(N3CCOCC3)cc(S(C)(=O)=O)c2)s1", "growth": "26.7% (inactive)"}
{"molecule": "COc1cc(/C=C/c2ccnc3ccccc23)cc(OC)c1OC", "growth": "-8% (active)"}
{"molecule": "COc1ccc2c(c1)c(-c1noc(C(=O)c3cn(C)c4ncc(Br)cc34)n1)cn2C", "growth": "76.1% (inactive)"}
{"molecule": "COc1cc(/C=N/OC(=O)Nc2ccccc2)cc(OC)c1OC", "growth": "105% (inactive)"}
{"molecule": "CCN(CC)CCOc1ccc2c(c1)C(=O)c1cc(OCCN(CC)CC)ccc1-2", "growth": "14.9% (inactive) and -13.8% (active)"}
{"molecule": "COc1cc(C2CC(c3cccc(Nc4ccncc4)c3)=NN2c2ccc(Cl)cc2)cc(OC)c1OC", "note": "(stereo not given)", "growth": "10.3% (inactive)"}
{"molecule": "Clc1ncccc1Nc1ccc2nnc(-c3ccncc3)n2n1", "growth": "99.9% (inactive)"}
{"molecule": "O=c1nc(N2CCOCC2)oc2c(-c3cccc4ccccc34)cccc12", "growth": "76.5% (inactive)"}
{"molecule": "CCCCCCCCCCCCN1CCCC(C)C1", "note": "(stereo not given)", "growth": "68.4% (inactive)"}
{"molecule": "COc1cc(NC(=O)CSc2nc3ccc(C)cc3c(=O)n2-c2ccccc2)cc(OC)c1OC", "growth": "69.8% (inactive)"}
{"molecule": "COc1ccc(Cn2cc3c(c2-c2ccc(O)cc2)CCc2cnoc2-3)cc1", "growth": "-3.26% (active)"}
{"molecule": "NC(=O)c1cccc([C@@H]2O[C@H](CO)[C@@H](O)[C@H]2O)c1", "growth": "87.7% (inactive)"}
{"molecule": "CCN(CC)c1ccc2c(c1)Oc1nc(N)c(C#N)c(N)c1C2Sc1ccc(F)cc1", "note": "(stereo not given)", "growth": "-70.1% (active)"}
{"molecule": "COc1ccc(-c2[nH]nc(N)c2-c2cc(OC)c(OC)c(OC)c2)cc1", "growth": "34% (inactive)"}
{"molecule": "O=[N+]([O-])c1ccc(N/N=C\\c2ccccc2[N+](=O)[O-])nc1", "growth": "114% (inactive)"}
{"molecule": "Cn1ccnc1C(=O)/C=C/c1ccc(NC(=O)Nc2ccc(Cl)cc2)cc1", "growth": "43.9% (inactive)"}
{"molecule": "C=C(C)[C@@H]1CC[C@]2(C(=O)N3CCN(C)CC3)CC[C@]3(C)[C@H](CC[C@@H]4[C@@](C)(CCC(=O)O)[C@H](C(=C)C)CC[C@]43C)[C@@H]12", "growth": "90.1% (inactive)"}
{"molecule": "O=C(Cc1ccc(F)cc1)c1ccccc1", "growth": "127% (inactive)"}
{"molecule": "COC(=O)C(CSC(c1ccccc1)(c1ccccc1)c1ccccc1)NC(=O)C(CC(N)=O)NC(=O)OCc1ccccc1", "note": "(stereo not given)", "growth": "-17.7% (active)"}
{"molecule": "O=C1/C(=C/c2ccccc2[N+](=O)[O-])COc2ccc(O)c(O)c21", "growth": "-58% (active)"}
{"molecule": "O=[N+]([O-])c1cccc2cc(S(=O)(=O)O)ccc12", "growth": "112% (inactive)"}
{"molecule": "NC(CCl)=NCCC[C@H](N)C(=O)O", "growth": "91.8% (inactive)"}
{"molecule": "COC1=C(OC)C(=O)C=CC1=O", "growth": "105% (inactive)"}
{"molecule": "CCN1CCCC(N2c3ccccc3Sc3ccccc32)C1", "note": "(stereo not given)", "growth": "116% (inactive)"}
{"molecule": "CC1=CC=C(NC(=O)/C=C/c2ccccc2)CC1Nc1nccc(-c2cccnc2)n1", "note": "(stereo not given)", "growth": "3.07% (active)"}
